Assay outcomes from PubChem.
MITF inh: human MITF inhibition, primary screen; 0.91% of 650,000 active; O75030; inhibition, % at 2.6 µM; AlphaScreen MITF homodimerization, bead proximity signal; AID 1259374; in the data active = inhibition above about 50%;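 also: 0% = vehicle wells with protein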
TEAD-YAP block: TEAD-YAP interaction inhibition | inhibition, % at 9.12 µM | 1.4% of 640,000 active | HEK-TIYL cells, TEAD-Gal4/YAP UAS-luciferase luminescence; in the data active = inhibition above about 32%;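 also: 0% = median of test compound wells and 100% = reference inhibitor wells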
FBW7 act: activators of human E3 ligase FBW7. AID 1259310. AlphaScreen FBW7–phospho-cyclin E peptide binding, activator screen. normalized activity (activation), % at 26.1 µM. Q969H0. 0.13% of 650,000 active; in the data active = normalized activity above about 1.9%;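 also: purified mutant Fbw7 with reduced substrate affinity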
GPR151 activ: activates the human receptor GPR151; activation, % at 11.2 µM; 1% of 650,000 active; AID 1508602; PathHunter beta-arrestin GPR151 cells, luminescence; in the data active = activation above about 4.9%;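 also: 0% = median of compound wells and 100% = cells with positive control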
Target sequence (Q8TDV0 whole entry, looked up): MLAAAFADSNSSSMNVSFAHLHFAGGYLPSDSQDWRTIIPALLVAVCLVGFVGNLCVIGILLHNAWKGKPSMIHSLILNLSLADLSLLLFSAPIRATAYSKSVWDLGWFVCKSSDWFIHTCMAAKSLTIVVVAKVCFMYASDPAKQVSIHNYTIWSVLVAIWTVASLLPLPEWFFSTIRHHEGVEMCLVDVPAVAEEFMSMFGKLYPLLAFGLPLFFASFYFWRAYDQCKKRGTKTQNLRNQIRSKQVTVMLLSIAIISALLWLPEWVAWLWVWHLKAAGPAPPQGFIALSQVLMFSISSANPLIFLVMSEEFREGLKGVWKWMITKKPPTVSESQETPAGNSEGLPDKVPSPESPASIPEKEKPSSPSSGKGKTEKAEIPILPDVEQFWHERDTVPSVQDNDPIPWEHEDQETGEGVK
MITF confirm: human MITF inhibition, confirmation | shares compounds with MITF inh | AlphaScreen MITF homodimerization, biotin/His-MITF beads | inhibition, % at 2.6 µM | 16% of 4,700 active;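 active = inhibition above a cutoff derived from the DMSO control wells, cut at about 28% in these data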;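 also: 0% = MITF dimer wells with DMSO only; inhibitors lower the bead chemiluminescence by keeping MITF from dimerizing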
AlphaScreen DR: counter-screen: compounds optically interfering with AlphaScreen; shares compounds with MITF inh; AlphaScreen optical interference counterscreen, cell-free; IC50, µM; 6% of 480 active; AID 1259373; call rule not given here
AS interf ctr: AlphaScreen optical interference, counter-screen | shares compounds with MITF inh | LysRS AlphaScreen counterscreen, signal interference, triplicate | inhibition, % at 2.6 µM | 7.6% of 4,700 active | AID 1259376;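 active = inhibition above a cutoff derived from the DMSO control wells, cut at about 30% in these data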
* = called active by the depositor; nt = no result given. Most compounds without a hit are left out; they make up all but 3.4% or so of the library.

SMILES	MITF inh	TEAD-YAP block	FBW7 act	GPR151 activ	MITF confirm	AS interf ctr	others
O=C(Nc1c2c(nn1-c1cccc(Cl)c1)CSC2)c1ccc(Br)o1	53*	8	0	1	2	-2
COc1ccccc1N1CCN(C2CCN(C3CCCCC3)CC2)CC1	69*	-2	0	-1	-8	-2
COc1ccc(CN2CCN(Cc3cccc(Cl)c3)CC2)cc1OC	82*	9	0	3	9	18
COc1ccc(CN(C)CCN(C)C)cc1C	58*	0	0	-1	3	16
c1ccn2cc(CN3CCCCC3)nc2c1	82*	4	0	0	-13	0
CN(C)C(=O)c1ccc(-c2ccc3c(c2)COC2(CCN(C(=O)C4CCC4)CC2)O3)cc1	-10	2	0	-1	nt	nt
COc1ccc2c(c1)CC(C(=O)Nc1ccc(-c3cn[nH]c3)cc1OCC#N)CO2 (stereo not drawn)	52*	2	0	0	43*	19	AlphaScreen DR=>6.5
COc1ccc(-c2cn3cc(C)ccc3n2)cc1OC	4	-5	0	-8	nt	nt
CN1CCC(N(C)Cc2cccc(Br)c2)CC1	35	-3	0	0	nt	nt
O=C(NCCCN1CCOCC1)c1ccc2nc(-c3ccco3)c(-c3ccco3)nc2c1	14	3	-1	0	nt	nt
COc1ccc(OC)c(CN2CCN(Cc3cccnc3)CC2)c1	82*	11	0	-1	-11	0
O=c1[nH]c2ccccc2n1CN1CCOCC1	90*	-3	0	2	5	11
CC1CCN(CC(=O)Nc2ccc(C(=O)N3CCCCC3)cc2)CC1	59*	-1	0	1	3	11
CC(=O)Nc1ccc(N2C(=O)c3ccccc3C2(O)Cc2ccccc2)cc1 (stereo not drawn)	55*	-2	0	0	33*	16	AlphaScreen DR=>6.5
CC(C)(C)c1ccccc1OCC(=O)Nc1ccc(Cl)c(Cl)c1	16	1	0	-1	nt	nt
Cc1cc(NC(=O)Cn2nnc(-c3ccc(N)cc3)n2)no1	11	-3	0	0	nt	nt
O=C(CCc1nc2ccccc2c(=O)[nH]1)NCC1CCCCC1	16	-2	1	0	nt	nt
COc1ccccc1-n1c(SCC(=O)C(C)(C)C)nc2c(sc(=S)n2-c2ccccc2C)c1=O	-3	-1	0	-1	nt	nt
CCC1CCCCN1C(=O)Cn1nc(C)n2c(cc3ccsc32)c1=O (stereo not drawn)	61*	4	0	0	6	15
COc1ccc(CNc2ncc(-c3cccc(OC)c3)n2C)cc1	42	-11	1	-1	nt	nt
O=S(=O)(O)c1ccc(N/N=C2\CCc3ccccc32)cc1	67*	16	0	-1	46*	-2	AlphaScreen DR=>6.5
CN(CCc1ccccn1)C(=O)c1ccccc1	60*	4	0	0	-9	-2
Nc1cc(Br)cnc1N	78*	-18	0	0	80*	9	AlphaScreen DR=>8.6
CCOC(=O)/C(N=Nc1ccc2[nH]c(=O)[nH]c2c1)=C(\C)O	-4	-5	0	0	nt	nt
CCc1ccc(OCC(=O)Nc2cccc(I)c2)cc1	-12	3	0	1	nt	nt
SMILES	MITF inh	TEAD-YAP block	FBW7 act	GPR151 activ	MITF confirm	AS interf ctr	others
C/C=C/c1ccc(OCCCCNCCN2CCOCC2)c(OC)c1	61*	10	0	2	3	17
CC(=O)Nc1c(C#N)c(-c2ccc(Cl)cc2)nn1C(C)(C)C	11	9	0	1	nt	nt
CC(C)NC(=O)C1CCN(Cc2ccccc2Cl)CC1	54*	4	0	0	-10	-6
c1ccc(COc2ccc(OCCCn3ccnc3)cc2)cc1	79*	54*	0	-6	6	18
O=C(CN1CCN(C(=O)NCc2ccc(Cl)cc2)CC1)c1cccs1	59*	4	1	-2	8	19
O=C(c1ccco1)N1CCN(Cc2ccccc2C(F)(F)F)CC1	66*	-4	0	0	8	12
CCOC(=O)N1CCN(Cc2ccc(O)c3ncccc23)CC1	71*	5	-1	0	50*	97*
NS(=O)(=O)c1ccc(CCNC(=O)c2ccccc2Cl)cc1	-6	2	0	1	nt	nt
O=C(CCl)Nc1c(C(O)(C(F)(F)F)C(F)(F)F)ccc2ccccc12	0	12	0	2	nt	nt
C=CCn1c(=NC(=O)C2=COCCO2)sc2cccc(OC)c21	6	-10	0	-1	nt	nt
Cc1ccc2cc(CN(C(=O)Nc3ccccc3)C3CCCC3)c3nnnn3c2c1	65*	11	0	0	3	11
COc1ccc(C(=O)C2CCN(C(=S)NCC3CCCO3)CC2)cc1 (stereo not drawn)	85*	10	1	-1	12	8
Cc1ccccc1OCC(=O)Nc1ccc(N2CCOCC2)cc1	12	-14	0	-1	nt	nt
Cc1ccc(OCCN2CCCC(C)C2)c([N+](=O)[O-])c1 (stereo not drawn)	58*	8	0	-1	13	12
CCN1CCN(CCCCOc2ccc(C)cc2I)CC1	53*	5	1	-1	9	15
O=C(Nc1ccc(-c2cscn2)cc1)C1CCCN(C2CCOCC2)C1 (stereo not drawn)	1	19	0	2	nt	nt
CCc1cccc(OCCn2ccnc2)c1	54*	-3	0	0	4	6
COCCn1c(C)cc(C(=O)COC(=O)c2cccnc2SC)c1C	7	10	0	-6	nt	nt
Cc1cnc(Nc2ccncn2)nc1NC1CCN(Cc2ccccc2)CC1	-12	24	0	-3	nt	nt
Cc1ccc(N(CC(=O)NC(C(C)C)C(C)C)S(C)(=O)=O)cc1C	68*	12	0	2	7	14
COc1ccc(CCN(C(C)=O)C2CC(=O)N(c3ccccc3)C2=O)cc1 (stereo not drawn)	18	9	0	0	nt	nt
O=C(C1CCCN1S(=O)(=O)c1cccc2cccnc12)N1CCc2ccccc21 (stereo not drawn)	73*	8	0	1	-18	-4
CCOc1cc(CN2CCN(Cc3cc(OC)ccc3OC)CC2)ccc1OC	58*	5	0	1	8	10
COc1cc(CN2CCN(Cc3ccccc3Cl)CC2)cc(OC)c1	69*	2	0	1	5	-2
CCS(=O)(=O)N1CCN(Cc2cccc(Cl)c2)CC1	59*	-9	0	2	9	13
CCOc1ccccc1C1NC(=O)N(Cc2ccccc2)C(C)=C1C(=O)OC (stereo not drawn)	-8	-9	0	-1	nt	nt
O=C(CNCCCN1CCOCC1)Nc1ccc2c(c1)OCO2	71*	2	0	-1	4	12
